Polio RdRp inh: poliovirus RNA polymerase inhibition | P03300 | poliovirus polymerase elongation, fluorescence polarization; active compounds read low | % elongation, % (compound at 16.7 µg/mL) | 150,000 compounds, 0.66% hits; in the data active means % elongation below about 90%
MenB inh: inhibitors of Mycobacterium tuberculosis MenB enzyme | MenB enzyme assay, absorbance read-out | P9WNP5 | inhibition, % (test concentration not listed) | 100,000 compounds, 0.43% hits; in the data active means inhibition above about 21%, passing the limit was not always enough
MbtI inh: inhibitors of Mycobacterium tuberculosis siderophore enzyme MbtI | P9WFX0 | purified MbtI enzyme, fluorescence intensity read-out | inhibition, % (concentration not given with the values) | 100,000 compounds, 0.89% hits; in the data active means inhibition mostly above about 56%, no sharp cut-off; inactive means mostly below about 77%
Target sequence (P9WFX0 whole entry, looked up): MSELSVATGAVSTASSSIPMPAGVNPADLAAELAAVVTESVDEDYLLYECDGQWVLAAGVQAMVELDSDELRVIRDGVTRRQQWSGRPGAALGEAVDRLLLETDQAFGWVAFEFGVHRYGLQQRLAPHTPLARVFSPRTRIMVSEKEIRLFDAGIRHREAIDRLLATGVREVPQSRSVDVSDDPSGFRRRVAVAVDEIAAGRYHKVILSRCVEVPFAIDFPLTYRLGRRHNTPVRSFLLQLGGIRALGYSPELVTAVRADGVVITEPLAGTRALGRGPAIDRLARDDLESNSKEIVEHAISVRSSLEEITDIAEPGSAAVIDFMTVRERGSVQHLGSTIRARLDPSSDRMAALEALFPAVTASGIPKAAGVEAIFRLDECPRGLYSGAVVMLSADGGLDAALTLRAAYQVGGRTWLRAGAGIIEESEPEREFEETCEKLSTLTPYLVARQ
A number is an active result; n = inactive; x = not tested or not shown. A selection: hits, their analogues and other compounds. The true share with any hit is near 1.4%.

SMILES	Polio RdRp inh	MenB inh	MbtI inh
O=C1C=CC(=O)N1c1ccc(S(=O)(=O)Nc2ccc(C(F)(F)F)cc2)cc1	n	n	98.3
CCC(c1n[nH]c(=S)o1)N(C)C (configuration not stated)	89	n	84
CCN(CC)c1ccc(NC(=S)Nc2ccc(S(N)(=O)=O)cc2)cc1	n	n	62.6
COC(=O)C1=NOC2C(=O)N(c3ccccc3)C(=O)C12 (configuration not stated)	x	x	n
CCn1c(=NC(C)=O)sc2ccccc21	n	n	n
COc1ccc(CN2C(=O)CC(Cc3ccccc3)C2=O)cc1OC (configuration not stated)	n	n	n
O=C(CSc1nc2ccccc2o1)c1ccccc1	n	n	x
CC(Oc1ccc(F)cc1)c1n[nH]c(=S)o1 (configuration not stated)	n	n	n
O=C1CCCN1CCCn1cnc2c([nH]c3ccccc32)c1=O	n	n	n
COc1ccc(CN(CC(=O)NC2CCCC2)C(=O)Cn2nnc(-c3ccc(OC)cc3)n2)cc1	n	33	n
C=CCN(CC=C)Cn1nc(Nc2ccccc2F)sc1=S	n	n	99.4
CCCCOC(=O)Nc1ccc(I)cc1C	n	n	n
CCCOc1ccc(C2=NC(c3ccc(F)cc3)=Nc3ccc(OC)cc3N2)cc1	n	x	x
Cc1ccc(NC(=O)CN2C(=O)CC(c3ccccc3)C2=O)cc1C (configuration not stated)	n	n	n
C/C(=N\NC(N)=S)c1ccc(Cl)cc1	x	n	61
O=C(/C=C/Sc1nc2ccccc2o1)c1ccccc1	n	n	54.0
N#CC(C#N)=Cc1c(Cl)nc2sccn12	67.0	n	n
Nc1cccc2c1C(=O)N(C(=O)c1ccc3c(c1)S(=O)(=O)N=C1CCCCCN13)C2=O	58	n	n
COC(=O)c1cc(=O)n2c(nc3ccccc32)s1	n	n	n
CC(C)Oc1ccc2ccc(=O)oc2c1	n	n	n
NC1=NN=C(c2ccccc2)CS1	n	n	64.5
Cn1cc(NC(=O)Nc2cccnc2)c2ccccc2c1=O	n	n	n
N#C/C(=C/C=C/c1ccc(-c2cc(Cl)ccc2Cl)o1)C(N)=S	n	n	n
O=c1cc[nH]c2c1ccc1c(O)ccnc12	n	n	n
COc1cc2cc(C)nc(C)c2cc1OC	n	n	n
SMILES	Polio RdRp inh	MenB inh	MbtI inh
COc1ccc(C(=O)COC(=O)c2ccc(NC(C)=O)cc2)c(OC)c1	n	n	n
CN(CC(=O)NCc1ccccc1F)C(=O)c1ccco1	x	x	n
CC(C)NS(=O)(=O)c1ccc2nc(NC(=O)c3cccnc3)sc2c1	n	n	n
O=c1[nH]c(-c2ccco2)nc2sc3c(c12)CCCC3	n	x	n
O=C(Nc1ccccc1)c1nnn(Cc2ccccc2)c1NC(=O)C(F)(F)F	89.0	n	x
CN1CCC(N(Cc2ccco2)C(=O)c2cc3sccc3n2Cc2ccccc2)CC1	n	n	n
COc1ccc(-c2noc(N(C)c3ccccc3)n2)cc1	n	n	n
Nc1c(C(=O)Nc2ccccc2)nnn1Cc1ccccc1	n	n	n
Cc1cc(C)c(C#N)c(=S)[nH]1	n	n	90
C[C@@H]1NCCc2cc(O)c(O)cc21	n	n	76.4
O=c1[nH][nH]c(=S)n1-c1ccc2c(c1)OCCO2	n	n	x
CCN(c1ccccc1)S(=O)(=O)c1ccc(C(=O)OCC#N)cc1	66.0	n	n
COC(=O)c1c(NC(=O)C2CCCC2)sc2c1CCCC2	82	n	x
CC(=O)Nc1ccc(NC(=O)C2Cc3ccccc3N2C(=O)c2ccccc2)cc1 (configuration not stated)	n	x	x
CCCCN(CC)c1nc(N)c2c(N)nc(SCC(=O)O)cc2c1C#N	n	n	n
Cn1nc(C(=O)NCCc2ccsc2)c2c1-c1ccccc1SC2	n	n	n
CC1CCN(C(=O)c2ccc(C(C)(C)C)cc2)CC1	n	n	x
COc1ccc(-c2cc(C(=O)Nc3sc4c(c3C(N)=O)CCC(C)C4)no2)cc1 (configuration not stated)	n	x	x
Fc1ccc2nc(NCc3ccccc3)sc2c1	84.0	n	n
CCOC(=O)c1sc2nc(C)cc(C)c2c1NC(=O)c1cccs1	n	n	n
CCOC(=O)c1c(N=Cc2ccc(OC)c(OC)c2Cl)n[nH]c1C	n	n	n
Cc1ccc(NC(=O)CSc2nc(C)cc(C)c2C#N)cc1	n	40	n
CSc1ccc(CCNC(=O)Nc2cn(C)c(=O)c3ccccc23)cc1	45.0	n	n
Nn1c(COc2ccccc2)n[nH]c1=S	80.0	n	95.2
Cc1cc2c(N=NC(=O)C3CC34CCC4)c(O)[nH]c2cc1Br (configuration not stated)	n	n	n
SMILES	Polio RdRp inh	MenB inh	MbtI inh
Cc1ccc(-n2c(C)cc(P(=S)(N3CCOCC3)N3CCOCC3)c2C)c(C)c1	n	n	68.6
O=C1NC(=S)N(c2ccccc2)C(=O)/C1=C/C=C/c1ccco1	n	n	n
COc1ccc(C2=C(C)C(=O)N(Cc3ccc(C(=O)Nc4cccc(F)c4)cc3)S2(=O)=O)cc1	n	x	x
O=C(Cc1n[nH]c(=O)c2ccccc12)NCc1ccccc1	n	n	n
O=C(/C=C/c1ccco1)Nc1ccc(S(=O)(=O)N2CCc3ccccc32)cc1	n	n	n
Cn1cc(NC(=O)NCCc2ccsc2)c2ccccc2c1=O	57.0	n	n
CCCC(=O)Oc1c(Sc2ccccc2)c(C)nn1-c1ccccc1	x	x	58
Cc1cc(C)cc(NC(=O)C(=O)NC(C)c2ccccc2)c1 (configuration not stated)	n	x	x
COc1ccc(-n2nc3c(N4CCCC(C(=O)NCc5ccc(C)cc5)C4)nnc(C)c3c2C)cc1 (configuration not stated)	89	x	x
CCS(=O)(=O)Nc1cc(C(C)(C)C)on1	n	n	n
O=C(Nc1ccccc1C(=O)O)c1cccs1	n	n	89
Cc1cccc(NC(=O)CCC2=NS(=O)(=O)c3cc(Br)cnc3N2)c1	n	n	n
C=CCN(CC=C)Cn1[nH]c(-c2cccs2)nc1=S	n	n	96
Cc1ccc(NC(=O)c2oc3ccccc3c2C)cc1	n	n	n
Clc1nc(-c2ccccc2)nc2sc3c(c12)CCCC3	n	n	x
Cc1ccc(Cn2c(=S)[nH]c3ccccc32)cc1	x	n	n
O=C(CCCN1C(=O)c2ccccc2C1=O)NC1=NCCS1	n	n	n
S=c1nc(CNc2ccccc2)[nH][nH]1	n	n	95
COc1cccc(N2C(=O)/C(=C/C=C/c3ccco3)C(=O)NC2=S)c1	n	n	101
O=C(N/N=C1\CCS(=O)(=O)c2ccc(F)cc21)c1ccc(O)cc1	n	n	n
O/N=c1/sc2ccccc2n1CCS	n	n	69
CC(C)OC(=O)CN1C(=O)C(C)(C)Oc2ccc(C(=O)Nc3ccccc3)cc21	n	25	n
Fc1ccccc1Nc1nn(CN2CCCC2)c(=S)s1	n	n	n
CC(=O)/C=C(\C)Nc1ccccc1S	n	28.0	n
CN(Cc1ccccc1)C(=O)c1ccc2c(c1)S(=O)(=O)N=C1CCCCCN12	n	n	n
SMILES	Polio RdRp inh	MenB inh	MbtI inh
CC1SC(c2ccc(F)cc2)NC1=O (configuration not stated)	n	n	x
S=c1c(Cl)c(Cl)cnn1Cc1ccccc1	67	n	x
O=C(c1ccccc1)N1CCCCC(Sc2ccccc2)C1=O (configuration not stated)	n	x	n
OC12CCCCC1C(c1ccc(Cl)cc1Cl)NCC2 (configuration not stated)	n	n	x
Cc1ccc(NC(=O)Cn2c(=O)n(CCCCCC(=O)NCc3ccc(F)cc3)c(=O)c3sccc32)cc1C	n	x	x
O=C1C(O)=C(Cc2ccccc2)CN1Cc1ccccc1	n	n	x
O=C1NC(=O)C(Nc2ccccc2)S1 (configuration not stated)	x	x	n
CN1CCCN(Cn2nc3ccccn3c2=S)CC1	15	n	n
Cc1ccc(C2=Nn3c(nnc3C3CCCCC3)SC2C)cc1 (configuration not stated)	n	n	n
CC(=O)Nc1nnc(SCc2ccccc2)s1	n	n	n

From PubChem BioAssay
